# According to PubChem BioAssay (NCI):
# Compounds without any hit were thinned out: in the full panel of roughly 83,000, 20% have a hit.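 Interpretation: 100, growth as untreated; towards 0, rising growth inhibition; 0, no net growth; 0 to -100, cell death. Compounds scoring below 10 were considered active.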 Unmarked numbers belong to inactive results. Activity calls are given as the source filed them.
# Tests used:
# Experiment in all cases: NCI-60 one-dose screen, 48 h (100 = growth as untreated, 0 = no growth, -100 = all killed)
# Conditions in all cases: 10 µM unless noted
# SR leukemia = system: SR leukemia
# RPMI-8226 leukemia = system: RPMI-8226 leukemia
# OVCAR-8 ovarian = system: OVCAR-8 ovarian
# OVCAR-5 ovarian = system: OVCAR-5 ovarian
# OVCAR-4 ovarian = system: OVCAR-4 ovarian
# SK-OV-3 ovarian = system: SK-OV-3 ovarian
# IGROV1 ovarian = system: IGROV1 ovarian
# OVCAR-3 ovarian = system: OVCAR-3 ovarian
# HS 578T breast = system: HS 578T breast
# NCI/ADR-RES ovarian = system: NCI/ADR-RES ovarian
Structure (SMILES),growth (SR leukemia),growth (RPMI-8226 leukemia),growth (OVCAR-8 ovarian),growth (OVCAR-5 ovarian),growth (OVCAR-4 ovarian),growth (SK-OV-3 ovarian),growth (IGROV1 ovarian),growth (OVCAR-3 ovarian),growth (HS 578T breast),growth (NCI/ADR-RES ovarian)
CCOC(=O)C/C(=C\c1ccccc1)C(C)=O,96.7%,95%,90.9%,108%,112%,75.1%,109%,107%,108%,110%
COc1cc(-c2cc3ncccc3c3[nH]c(=O)c4cccnc4c23)cc(OC)c1OC,20%,6.32% (active),35.9%,45.4%,58.1%,11.2%,50.1%,33.6%,10.6%,22.1%
NC(Cc1ccc(O)cc1)C(=O)N/N=C/c1ccccc1O (stereo not given),82.5%,103%,96.2%,110%,90.1%,113%,92.8%,103%,107%,102%
CC[C@]12C=CCN3CC[C@@]4(c5cc([C@H]6CCC(=O)N6)c(OC)cc5N(C)[C@H]4[C@@](O)(C(=O)OC)[C@@H]1OC(C)=O)[C@@H]32,92% [2.5 µM],114% [2.5 µM],103% [2.5 µM],88.4% [2.5 µM],104% [2.5 µM],91.1% [2.5 µM],103% [2.5 µM],112% [2.5 µM],113% [2.5 µM],107% [2.5 µM]
c1ccc(CN2C(c3ccccc3)=Nc3ccccc3C2c2c[nH]c3ccccc23)cc1 (stereo not given),-17.8% (active),4.99% (active),44.4%,60.7%,27.1%,71.6%,19.3%,57.6%,52.3%,30.2%
N=C(N)N=Nc1ccc(O)cc1,35.6% [100 µM],65.7% [100 µM],36.7% [100 µM],116% [100 µM],68.9% [100 µM],106% [100 µM],85% [100 µM],68.3% [100 µM],60% [100 µM],36.8% [100 µM]
O=C1/C(=C\c2ccco2)SC(=S)N1CCc1ccc(O)cc1,95.7%,83.1%,102%,103%,90.3%,100%,94.6%,105%,99.5%,103%
Nc1nc(Br)nc2c1ncn2C1CC(O)C(CO)O1 (stereo not given),52.2%,73.5%,35.9%,76.3%,81.9%,94.2%,96.3%,80.9%,91.7%,22.3%
COc1cc(/C=N/Nc2ncnc3c2c(C)nn3-c2ccc(F)cc2)ccc1O,77%,92.5%,96.4%,131%,90.3%,99.2%,79.5%,75.8%,99.1%,95.7%
CC1(C)CC[C@]2(C(=O)NCCNCCN)CC[C@]3(C)C(=CC[C@@H]4[C@@]5(C)CCC(=O)C(C)(C)[C@@H]5CC[C@]43C)[C@@H]2C1,-45.6% (active),-19.9% (active),21.4%,106%,65.3%,89.9%,23.8%,-27.2% (active),79%,93.2%
CCN1CCN(C(=O)[C@]23CCC(C)(C)C[C@H]2C2=CC[C@@H]4[C@@]5(C)CC/C(=N/O)C(C)(C)[C@@H]5CC[C@@]4(C)[C@]2(C)CC3)CC1,0.702% (active),16.6%,56.9%,78.1%,-20.5% (active),105%,68%,53.5%,84.2%,60.1%
COc1ccc(/C(=C\c2ccc3c(c2)OCO3)C(=O)Nc2nc3ccccc3s2)cc1OC,69.8%,78.2%,86.8%,93.7%,92.2%,102%,101%,97%,95%,98.1%
Cn1c2c(Cl)c(Cl)ccc2c2c(C#N)c[nH]c(=O)c21,112%,65.2%,91.2%,123%,99.5%,107%,89.5%,110%,84.5%,103%
C=C(C)[C@@H]1CC[C@]2(C)[C@H](CC=C3[C@@H]4CC(C)(C)CC[C@]4(C=O)CC[C@]32C)[C@@]1(C)CCCN,-31.5% (active),14.2%,77.8%,91.8%,85.7%,94.2%,88.4%,80.1%,96%,87.2%
Cn1c(/C(C#N)=C/c2ccc3ccccc3c2)cc2ccccc21,19.5%,5.55% (active),30.3%,34.4%,56.5%,58.8%,21.2%,-0.996% (active),23.8%,-18.4% (active)
C[C@@H](Oc1ccc(C(=O)NS(=O)(=O)C(C)(C)C)cc1C(F)(F)F)c1ccc(Oc2ccccc2)cn1,29.7%,71.5%,41.2%,86.5%,67.2%,69.6%,37.4%,8.19% (active),4.34% (active),66.4%
N#C/C(=C\c1ccc(-c2ccccc2)o1)c1nc(-c2ccco2)cs1,103%,49.6%,96.9%,53.8%,11%,97.2%,43.1%,78.7%,95.7%,95.5%
CC(C)/C=C/CC[C@](C)(O)[C@H]1CC[C@]2(C)[C@@H]1CC[C@@H]1[C@@]3(C)C/C(=C/c4cccc(C(F)(F)F)c4)C(=O)C(C)(C)[C@@H]3CC[C@]12C,82.6%,95.4%,87.6%,107%,87.2%,103%,104%,93.8%,99.7%,97.8%
O=Cc1nc2ccccc2[nH]1,83%,96.9%,100%,104%,110%,94.2%,107%,111%,95.4%,106%
COc1cccc2c1C(=O)c1c(O)c3c(c(O)c1C2=O)C[C@@](O)(C(=O)CO)C[C@@H]3OC1C[C@H](N)[C@H](O)[C@H](C)O1 (stereo not given in full),-10.5% (active),0.341% (active),4.15% (active),9.77% (active),4.65% (active),8.44% (active),4.86% (active),-2.36% (active),-12.9% (active),72.9%
COc1ccc2c3c(c4ccccc4cc13)C(=O)N(CCN(C)CCN)C2=O,-31.8% (active),-45.1% (active),-52.5% (active),-65.9% (active),-79.4% (active),-6.29% (active),-48.4% (active),-62.5% (active),24.8%,-7.12% (active)
O=C1c2ccccc2NC(c2cn(-c3ccccc3)nc2-c2cccnc2)N1Cc1ccccc1 (stereo not given),78.8%,76.5%,98.3%,91.5%,92.2%,117%,76.5%,102%,96.2%,97.3%
CC(=O)OCCCCCCn1c2ccccc2c2c3c(c4c5ccccc5n(C)c4c21)C(=O)N(O)C3=O,17.1%,31.2%,66.3%,98.6%,70.5%,86.9%,49.6%,77.2%,124%,52.1%
Cc1nn(-c2ccc(Br)cc2)c2nc3[nH]c(=O)[nH]c(=O)c3nc12,114%,121%,111%,112%,103%,110%,107%,117%,104%,107%
Cc1ccc(-c2nn(Cc3cn(-c4cc(C)nc5ccccc45)nn3)c3ncnc(N)c23)cc1,61.6%,35.6%,62.5%,57.9%,51.7%,56.5%,15.5%,53.1%,18.2%,59.7%
